Assay outcomes from PubChem.
Shown are actives, neighbours in structure and some others; about 9.4% of the full set was active somewhere.
ELG1 genotoxic: qHTS screen for small molecules that induce genotoxicity in human embryonic kidney (HEK293T) cells expressing luciferase-tagged ELG1. HEK293T ELG1-luciferase reporter, luminescence, 16 h. Potency, µM (series often up to 46 µM), most hits filed as activators. 330,000 tested, 1.3% active; note: nearly all actives have a fitted effect of over 60% in size
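HEK293T cells expressing luciferase-tagged ELG1 were exposed to compound or DMSO vehicle for 16 hr at 37 °C and 5% CO2. Luciferase activity was then measured with ONE-Glo after 30 min at room temperature.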
NPC1 promoter act: qHTS Assay for NPC1 Promoter Activators | AID 485313, 2010 | Potency, µM (doses to about 9.22 µM), usual class: activators | Huh7 NPC1 promoter luciferase reporter, 24 h | 320,000 tested, 2.4% active; note: nearly all actives have a fitted effect of over 60% in size
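Compounds in DMSO were transferred onto Huh7 NPC1-luciferase reporter cells pre-incubated 2 h; after 24 h at 37 °C, Amplite reagent was dispensed and luminescence recorded 10 min later.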
Rab9 promoter act: qHTS Assay for Rab9 Promoter Activators. 320,000 tested, 2.8% active. AID 485297, 2010. Potency, µM (titrated, usually from 9.22 µM), usual class: activators. Huh7 Rab9 promoter-luciferase reporter, luminescence, 24 h; note: nearly all actives have a fitted effect of over 60% in size
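Promoter activation is measured as luciferase luminescence in Huh7 cells stably transfected with a Rab9 promoter–luciferase construct, following 24 h compound exposure at 37 °C and 10 min reagent incubation at ambient temperature.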
ELG1 repair inh: qHTS screen for small molecules that inhibit ELG1-dependent DNA repair in human embryonic kidney (HEK293T) cells expressing luciferase-tagged ELG1 | HEK293T ELG1-luciferase reporter, luminescence, 16 h; DNA damage induced by 5-fluorouridine | Potency, µM (highest dose often 46.1 µM), usual class: inhibitors | 330,000 tested, 2.3% active | AID 504467, 2011; note: nearly all actives have a fitted effect of over 55% in size
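Cells (2,000 per well) received 5-fluorouridine plus test compound or DMSO and were incubated 16 hr at 37 °C, 5% CO2. Luciferase activity was read by luminescence 30 min after ONE-Glo addition; signal suppression marked inhibition of damage-induced ELG1 function.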
SMN2 splice enh: qHTS Assay for Enhancers of SMN2 Splice Variant Expression. 210,000 tested, 2.8% active. Potency, µM (top dose mostly 46.1 µM), most hits filed as activators. HEK293 SMN2-luciferase splicing reporter, luminescence, 30-36 h; note: nearly all actives have a fitted effect of over 55% in size
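HEK293 cells carry an SMN2 minigene-luciferase reporter in which exon 7 inclusion puts luciferase in frame. Cells were seeded at 2000 cells/well, attached for 10-12 hours, then exposed to compounds for 30-36 hours at 37C before ONE-Glo luminescence.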
FLuc modulator: qHTS profiling assay for firefly luciferase inhibitor/activator using purifed enzyme and Km concentrations of substrates (counterscreen for miR-21 project). Luciferin 4-monooxygenase (Photinus pyralis), P08659. purified FLuc, Km substrates, luminescence inhibition. Potency, µM (highest dose often 57.5 µM), actives largely listed as inhibitors. 360,000 tested, 6.9% active; note: nearly all actives have a fitted effect of over 55% in size
Target sequence (P08659 whole entry, looked up): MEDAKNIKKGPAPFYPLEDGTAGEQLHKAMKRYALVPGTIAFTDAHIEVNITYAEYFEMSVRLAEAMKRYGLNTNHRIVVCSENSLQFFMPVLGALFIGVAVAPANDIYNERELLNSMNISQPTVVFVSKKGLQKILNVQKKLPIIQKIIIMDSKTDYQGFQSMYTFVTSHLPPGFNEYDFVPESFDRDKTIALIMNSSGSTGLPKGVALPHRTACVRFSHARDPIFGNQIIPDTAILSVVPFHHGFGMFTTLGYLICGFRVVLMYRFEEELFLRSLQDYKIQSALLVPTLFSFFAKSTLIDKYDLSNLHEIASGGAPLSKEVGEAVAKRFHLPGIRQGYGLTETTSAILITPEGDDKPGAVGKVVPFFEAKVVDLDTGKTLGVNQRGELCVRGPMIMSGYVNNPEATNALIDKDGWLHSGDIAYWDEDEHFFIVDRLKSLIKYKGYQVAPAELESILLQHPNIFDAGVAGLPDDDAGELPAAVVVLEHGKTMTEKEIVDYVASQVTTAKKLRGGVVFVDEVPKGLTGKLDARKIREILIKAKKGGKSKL
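Biochemical qHTS of compounds, final roughly 60 µM downward over six points, against 10 nM purified firefly luciferase using Km concentrations of substrates (10 uM D-luciferin, 10 uM ATP) in Tris acetate pH 7.5 buffer; luminescence output.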
Hits are given with their value; – = inactive; ? = inconclusive; · = no result given; [ ] = another dose, or the depositor's remark. Calls come from the whole dose curve; as a rule, active = well fitted curve in the direction sought with a large enough effect; inconclusive = small, poorly fitted or top-dose-only effect, or another doubt; inactive = no such curve, though single readings can be large; an effect the other way counts as inactive or inconclusive.

SMILES	ELG1 genotoxic	NPC1 promoter act	Rab9 promoter act	ELG1 repair inh	SMN2 splice enh	FLuc modulator
O=C(O)CCc1nc(-c2cccs2)no1	–	–	–	–	–	–
Cc1cc(OCc2cc(C(=O)N(C)C3CCOCC3)no2)cc(C)c1Cl	–	3.5µM	4µM	?	·	21µM
CCn1c(COc2ccccc2OC)nc2ccccc21	–	–	–	?	·	16.9µM
Cc1nn(-c2ccc3nnc(C)n3n2)c(C)c1CCC(=O)Nc1ccc(OC(F)(F)F)cc1	·	·	·	·	·	–
Nc1[nH]nc2nc(NCc3ccccc3)c3c(c12)CCN(Cc1ccccc1)C3	–	–	–	?	25µM	–
NC(C(=O)O)C(CC(=O)O)c1ccc(Cl)cc1 (centres undefined)	·	·	·	·	–	·
CS(=O)(=O)c1ccc2nc(NC(=O)c3cccc(Cl)c3)sc2c1	–	–	–[1.84 µM]	–	·	?
CCc1ccc(CNC(=O)C2CCCN(S(=O)(=O)c3ccc4c(ccn4C)c3)C2)cc1 (centres undefined)	·	·	·	·	·	–
O=C(Nc1cccc(S(=O)(=O)N2CCCCCC2)c1)c1ccc2ccccc2n1	–	–	–	–	–	?
COc1ccc(Nc2nnc(SCC3CCCO3)s2)cc1 (centres undefined)	–	–	?	?	–	19µM
COc1ccc(-c2cc(C(=O)OCC(=O)N3CCCCC3)c3ccccc3n2)cc1OC	–	·	·	9.2µM	·	·
CCOCCCN(C(=O)c1snc(C(N)=O)c1N)C(C(=O)NC1CCCC1)c1ccc(O)cc1 (centres undefined)	–	–	–	–	·	–
NC(=Nc1ccc(Br)cc1)c1ccccc1	?	–	–	?	·	?
CCCCOc1ccc(Cn2c(=O)oc3ccc(C)cc32)cc1	·	·	·	·	–	–
O=C(Nc1ccc(-c2noc(COc3ccccc3Cl)n2)cc1)c1ccco1	?	3.2µM	?	?	11µM	11µM
C=CCNC(=O)c1oc2ccc(S(=O)(=O)N3CCCCC3)cc2c1C	–	–	–	–	·	–
CCOc1ccc(NC(=O)CC2C(=O)N(c3ccc(Cl)cc3)C(=O)N2Cc2cccs2)cc1 (centres undefined)	·	·	·	·	·	–
COc1ccc(CNC(=O)COC(=O)c2ccc(S(=O)(=O)NCc3ccco3)cc2)cc1	–	·	·	–	·	·
CCCN1C(=O)/C(=C/c2ccc(C)s2)NC1=S	–	–	–	–	–	27µM
Cc1nc2ccccc2c2oc(C(=O)N3CCc4ccccc4C3)cc12	–	–	–	26µM	–	–
O=C(Nc1nc2ccc(Cl)cc2s1)c1ccc(Br)o1	?	3.5µM	1.1µM	?	11µM	2.4µM
O=S(=O)(c1cccc(C(F)(F)F)c1)n1c(/C=C/c2ccccc2)nc2ccccc21	·	·	·	·	·	12µM
Cc1c(CNCCCc2ccccc2)c(C(=O)O)c(C)n1Cc1ccc(Cl)cc1	·	·	·	·	–	–
COc1ccc(-n2c(N)c(C(=O)NCc3ccco3)sc2=S)cc1	?	–	4.47µM	–	–	–
O=C(Nc1ccc(Cl)cc1)Nc1ccc(S(=O)(=O)Nc2ncccn2)cc1	–	–	–	–	·	?
SMILES	ELG1 genotoxic	NPC1 promoter act	Rab9 promoter act	ELG1 repair inh	SMN2 splice enh	FLuc modulator
C=C(C)C(=O)N1CC2(CC(c3cccc(NC(=O)/C=C\C=C/C)c3)=NO2)C[C@H]1C(N)=O (some centres undefined)	–	–	–	?	·	16.9µM
C/C(=N\NC(=S)Nc1cc(S(=O)(=O)N2CCOCC2)ccc1Cl)c1ccc(N2CCOCC2)cc1	–	–	–	?	·	–
CC(C)CC(=O)NC(=S)Nc1sc2c(c1C(N)=O)CCC2	?	?	?	?	–	?
CSc1cccc(NC(=O)Cn2cccc2)c1	–	–	–	–	–	–
Fc1ccc(-c2csc(Nc3ccccn3)n2)cc1	2.06µM	3.55µM	3.16µM	?	·	1.51µM
CCN(CC)c1nc(-c2ccccn2)nc(-c2ccccc2)c1C#N	–	–	–	11.6µM	–	?
Cc1cccc(-c2cc(C(=O)Nc3cccnc3)c3ccccc3n2)c1	–	–	–	?	·	15µM
Cc1ccc(C)c(NC(=O)CSc2cn(CC(=O)N3CCCC3)c3ccccc23)c1	·	·	·	·	·	–
CC(C)c1ccc(/C=C/C(=O)N2CCOCC2)cc1	?	3.16µM	2.51µM	?	·	9.53µM
O=C(N=Nc1c(O)n(Cc2ccccc2)c2ccccc12)c1cc2ccccc2cc1O	?	?	?	?	10µM	1.07µM
COc1cc2[nH]c(-c3ccc(C)cc3)cc(=O)c2cc1OC	–	–	–	?	?	13µM
CC1CCCN(c2ncnc3c2nnn3C)C1 (centres undefined)	·	·	·	·	·	–
O=C(Nc1ccc(C(=O)N2CCOCC2)cc1)c1cccc(Br)c1	?	–	–	–	·	–
CCCC(=O)OCc1cnc(C)c2oc(=O)c(C(=O)Nc3ccccc3)cc12	·	·	·	·	·	–
CC(C(=O)O)c1ccc(N2Cc3ccccc3C2=O)cc1 (centres undefined)	–	0.0891µM	0.316µM	?	1.26µM	0.269µM
O=C(Oc1ccccc1)N1CCCC1	–	–	–	?	·	–
Fc1ccc(-c2nnc(Cc3ccc(Cl)cc3)o2)cc1	?	?	–	?	·	17µM
Nc1nonc1C(=O)N/N=C/c1ccc(Br)o1	–	–	–	–	·	19µM
COc1cccc(C(=O)Nc2ccc(C(=O)c3ccccc3)cc2)c1	–	–	–	–	·	?
COc1ccc(/C=C/C(=O)N2CCC(c3ccccc3)C2)cc1 (centres undefined)	–	–	–	–	–	19µM
Cc1ccnc(NC(=O)Nc2cccc(F)c2)c1	0.92µM	1.6µM	1µM	?	3.5µM	0.95µM
O=C1/C(=C/C=C/c2ccccc2)Oc2c1ccc(O)c2CN1CCN(CCO)CC1	–	–	–	–	·	12µM
Cc1ccc(C)c(Cn2c(=O)cc(C(F)(F)F)c3c(C)nn(C)c32)c1	·	·	·	·	·	–
CCc1ccc2c(c1)c1nc(C)sc1n2CC	–	–	–	–	–	19µM
S=C(Nc1nc2c(s1)CCCC2)NC1CC1	?	?	2.5µM	?	·	12µM
